# This is one part of a sample in which hits are shown more often than they occur.
# ARNT-TACC3 inh: disruptors of human ARNT/TACC3 interaction. Q9Y6A5. AlphaScreen His-ARNT PAS-B/GST-TACC3 binding, luminescence; TACC3 fragment carries E629A point mutation. inhibition, % at 9.99 µM. 390,000 compounds, 0.66% hits. AID 623870;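 active = mean inhibition of replicates at least 50% and at least half of replicates each reaching 50%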;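 also: 0% = complete ARNT plus TACC3 wells and 100% = ARNT alone without TACC3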
# PglD DTNB: inhibitors of Campylobacter jejuni PglD acetyltransferase. AID 602405. 360,000 compounds, 0.098% hits. purified PglD enzyme, DTNB colorimetric CoA detection. inhibition, % at 12.5 µM; in the data active = inhibition above about 16%, passing the limit was not always enough
# ALR inh: blocks human ALR sulfhydryl oxidase activity; 290,000 compounds, 3.8% hits; inhibition, % (no concentration beside the values); AID 485317; purified ALR, DTT oxidation, H2O2 HRP-luminol luminescence;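 active = mean replicate inhibition above about 79%, with every replicate also reaching it, limit read from the data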
# Target sequence (P55789 whole entry, looked up): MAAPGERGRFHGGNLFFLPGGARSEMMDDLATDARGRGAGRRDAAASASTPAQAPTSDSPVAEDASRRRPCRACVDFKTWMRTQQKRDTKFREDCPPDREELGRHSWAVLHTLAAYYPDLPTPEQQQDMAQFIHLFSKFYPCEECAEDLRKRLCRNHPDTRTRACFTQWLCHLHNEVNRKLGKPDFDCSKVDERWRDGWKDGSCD
# PDI turbidity: blocks human protein disulfide isomerase activity. PDI insulin aggregation turbidity, A650, 90 min. inhibition, % at 10 µM. P07237. 350,000 compounds, 0.052% hits;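 active = mean inhibition across replicates of 30% or more, whatever share of single replicates reach that level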
# ERp5 block: blocks human ERp5 reductase activity on insulin. Q15084. ERp5 insulin aggregation, absorbance 650 nm, 90 min. inhibition, % at 9.99 µM. 350,000 compounds, 0.05% hits. AID 651711;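 active = mean replicate inhibition above about 25%, with every replicate also reaching it, limit read from the data, passing the limit was not always enough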
# NRP1-CendR mod: NRP-1/CendR interaction modulation; FAM-RPARPAR peptide binding to NRP-1, fluorescence polarization; inhibition, % at 25 µM; 360,000 compounds, 0.85% hits; AID 602438;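 active = inhibition or corrected inhibition above about 18%, plus a signal ratio from 0.5 to 1.5, limit read from the data, passing the limit was not always enough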
# Numbers without * were called inactive; / = not tested or not shown.
SMILES,ARNT-TACC3 inh,PglD DTNB,ALR inh,PDI turbidity,ERp5 block,NRP1-CendR mod
CCN1/C(=C/C(C)=O)Sc2ccc(OC)cc21,5,4,/,16,/,4
CO[C@@H]1CN(C)C(=O)c2cc(NC(=O)C3CCC3)ccc2OC[C@@H](C)N(C(=O)CN(C)C)C[C@@H]1C,0,-1,/,/,-4,/
O=C(O)C1=C[C@@H](C2CCCC2)C[C@@H](OCCCCO)O1,61*,-1,/,/,3,/
O=C(NNc1cccc(Cl)n1)Nc1ccccc1,-2,-1,-1,-6,/,0
O=C(N/N=C/c1c(O)n(Cc2ccco2)c(=O)[nH]c1=O)c1ccccc1,62*,2,9,-1,-7,-56
CCCCNC(=O)c1onc(CSc2ccc(C)c(C)c2)c1C(=O)O,-3,4,98*,1,2,12
CN(C(=S)Nc1ccc(SC(F)F)cc1)c1ccc(O)cc1,15,/,81*,-4,-2,2
CC(C)OP(=O)(c1ccc(N(C)C)cc1)C(O)c1ccc(C(C)C)cc1 (stereo unspecified),6,-1,-7,-9,1,7
Cc1cc(NC(=O)CCC(=O)NNC(=O)c2ccc(C(C)(C)C)cc2)no1,3,1,-1,-9,1,36*
Nn1c(Cc2cccc3ccccc23)nnc1SCc1ccccc1Cl,-11,6,87*,-4,/,-4
CCOC(=O)N1CCN(C(=O)CSCC(=O)Nc2nc(-c3cccs3)cs2)CC1,-3,2,90*,-1,/,-6
O=C(NNC(=S)Nc1ccccc1)c1cccc(Br)c1,10,0,74,3,/,4
CCOC(=O)N1CCN(C(=O)C2CCN(S(=O)(=O)c3ccc(Cl)cc3)CC2)CC1,-3,-4,-19,6,/,-2
Cc1ccc(NC(=O)C2=CC(c3ccc(C)cc3)=NS(=O)(=O)N2C)cc1,5,-3,-4,/,0,21*
Cc1cccc(NC(=O)c2ccc(OCc3c(C)noc3C)cc2)c1,-2,-1,0,-13,-3,29*
O=C1/C(=C/c2cccc([N+](=O)[O-])c2)Oc2cc(O)ccc21,-15,0,5,-11,-2,-8
CC(C)CN1C(=O)c2ccc(NC(=O)c3ccco3)cc2C1=O,1,/,-1,-2,7,1
Cn1c(SCC(=O)Nc2cccc(F)c2)nc2c(c1=O)SCC2,-26,3,94*,3,-28,0
O=C(NCC[C@@H]1CC[C@@H](NS(=O)(=O)c2ccc(F)cc2)[C@@H](CO)O1)Nc1ccc(Cl)cc1,-2,0,/,/,6,/
COc1ccc(S(=O)(=O)N(C)C[C@H]2Oc3c(NC(=O)Nc4ccc5c(c4)OCO5)cccc3C(=O)N([C@@H](C)CO)C[C@@H]2C)cc1,2,1,/,/,3,/
CCn1c(SCC(=O)N/N=C/c2ccc(O)c(OC)c2)nc2ccccc21,-11,/,99*,4,5,-3
O=C(O)C1CCN(C(=O)CSc2nc3ccccc3s2)CC1,-13,-1,8,-7,-2,4
CO[C@H](CN(C)S(=O)(=O)c1ccc(F)cc1)[C@@H](C)CN(C(=O)Nc1ccccc1F)[C@H](C)CO,9,1,/,/,3,/
Cc1ccccc1S(=O)(=O)N1CC(=O)N2[C@H](CO)[C@H](c3ccc(C#CC4CC4)cc3)[C@H]2C1,/,/,/,/,-1,/
Oc1cccc(/C=N/NC(=S)NCCN2CCOCC2)c1O,69*,/,100*,-12,-1,-1
SMILES,ARNT-TACC3 inh,PglD DTNB,ALR inh,PDI turbidity,ERp5 block,NRP1-CendR mod
N=C1/C(=C/c2cccs2)C(=O)N=C2SN=C(SCc3ccccc3)N12,-7,5,96*,-8,/,-24
COc1ccc(C[C@H]2c3cc(O)c(OC)cc3CC[N+]2(C)[O-])cc1O (stereo partly specified),5,0,95*,5,0,0
COCC(=O)N1C[C@@H](C)[C@@H](OC)CN(C)C(=O)c2ccc(NC(=O)NC(C)C)cc2OC[C@H]1C,-6,-3,/,/,-13,/
COc1cccc(NC(=O)CSc2cccc[n+]2[O-])c1,/,5,-14,5,5,5
Cn1c(N)c(S(=O)(=O)N2CCN(c3ccccc3Cl)CC2)c(=O)n(C)c1=O,10,-1,-19,5,14,27*
COc1ccc(/C=N/NC(=O)CCc2c(C)n[nH]c2C)cc1OC,-5,/,7,5,/,5
C[C@@H]1CN([C@H](C)CO)C(=O)c2cccc(NC(=O)c3cnccn3)c2O[C@@H]1CN(C)S(=O)(=O)c1ccc(F)cc1,/,/,/,/,0,/
COC(=O)NCC(c1ccco1)N1CCN(c2ccc(F)cc2)CC1 (stereo unspecified),-41,/,92*,6,-1,-12

# Screening results as filed in PubChem BioAssay.
